Screening data from PubChem.
MITF act: activators of MITF-driven TRPM1 promoter activity in SK-MEL-5 cells | activation, % at 12.5 µM | 0.75% of 300,000 active | SK-MEL-5 TRPM1-promoter luciferase, 24 h; % of positive control, neutral wells = 0;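 active = mean activation of at least 80% with every replicate also reaching 80%; inconclusive = mean reaches 80% but some replicate falls short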
esBAF inh: SWI/SNF esBAF complex inhibition | AID 602393 | reporter increase, % at 12.5 µM | mouse ES cells, Bmi1-luciferase knock-in reporter, 24 h; 100% = twice the neutral-well signal | 2% of 350,000 active; in the data active = activation above about 40%; inconclusive = no clear call, values can overlap the other calls;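 note: a rise in the Bmi1 reporter signal indicates esBAF inhibition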
rRNA inh HTS: selective bacterial rRNA inhibition in E. coli. 1.6% of 350,000 active. E. coli WT GFP vs humanized-ribosome RFP mutants, fluorescence, 24 h; active compounds read low; DMSO median 0, no signal -100. GFP signal change (wild-type ribosome), % (concentration not given with the values);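 active = significant combined selectivity score with lowered wild-type GFP, culture density cut under 30%, mutant RFP and density less affected; inactive = any of these conditions unmet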
MLL AF4-AF9 inh: inhibitors of human MLL-AF4/AF9 interaction | P42568 | AlphaScreen, biotin-AF4 peptide binding to FLAG-AF9 | inhibition, % at 10 µM | 0.47% of 350,000 active;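 active = every replicate reaching a set inhibition limit, whatever the replicate mean, cut at about 25% in these data; inconclusive = mean inhibition reaches that limit but some replicates miss it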
Target sequence (P42568 whole entry, looked up): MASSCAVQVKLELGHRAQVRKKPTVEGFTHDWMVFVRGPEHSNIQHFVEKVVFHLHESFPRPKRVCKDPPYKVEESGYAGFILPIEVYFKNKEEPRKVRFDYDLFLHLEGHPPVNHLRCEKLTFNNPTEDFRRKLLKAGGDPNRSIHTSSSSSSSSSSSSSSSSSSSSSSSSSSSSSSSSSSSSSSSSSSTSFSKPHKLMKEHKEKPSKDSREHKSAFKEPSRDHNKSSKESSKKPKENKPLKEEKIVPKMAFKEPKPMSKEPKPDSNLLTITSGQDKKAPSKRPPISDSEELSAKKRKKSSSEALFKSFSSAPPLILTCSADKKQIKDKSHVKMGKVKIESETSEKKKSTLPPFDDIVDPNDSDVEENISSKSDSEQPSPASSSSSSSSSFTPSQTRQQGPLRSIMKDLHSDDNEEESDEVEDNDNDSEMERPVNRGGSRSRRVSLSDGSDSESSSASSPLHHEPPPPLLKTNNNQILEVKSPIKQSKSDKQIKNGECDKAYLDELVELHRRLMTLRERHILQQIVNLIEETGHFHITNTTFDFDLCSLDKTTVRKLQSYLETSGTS
Wnt bcat act: activators of Wnt/beta-catenin signaling. Wnt/beta-catenin reporter cell assay, activator, plate reader. activation, % at 9.35 µM. 1.2% of 300,000 active. AID 743398; in the data active = activation above about 30%, passing the limit was not always enough; inconclusive = no clear call, values can overlap the other calls
Hits are given with their value; 0 = inactive; ? = inconclusive; - = not tested or not shown. Sampled rows, rich in hits. Any-hit rate of the full collection: about 3.7%.

SMILES	MITF act	esBAF inh	rRNA inh HTS	MLL AF4-AF9 inh	Wnt bcat act
O=C(COc1ccccc1)Nc1nc2c(s1)CCCC2	114	58	0	0	0
COc1cccc(-c2ccc3c(c2)[C@H]2[C@H](CCN2S(=O)(=O)C2=NC(C)C=N2)[C@H](CO)N3C)c1 (some centres not stated)	-	0	0	-	-
CC(=O)Nc1ccc(/C=C/c2nc(-c3ccccc3O)n[nH]2)cc1	0	73	0	0	0
COc1ccc(/C=C/c2ccc3cccc(O)c3n2)cc1Br	0	44	0	0	0
CN(c1ccccc1)c1ccc(/C=C(/CCC(=O)O)c2nc3ccccc3s2)cc1[N+](=O)[O-]	0	-	0	0	0
N#C/C(=C\c1cccs1)C(=O)Nc1ccccn1	89	-	0	0	74
Cc1ccc(-c2nc3ccc(Cl)cn3c2Cc2cccc(F)c2)cc1	-	50	0	0	0
O=S(=O)(Nc1ccc2c(c1)OCO2)c1ccc(F)c(F)c1	0	0	0	0	0
Cc1cc(/C=C(\C#N)C(=O)NCc2cccs2)c(C)n1-c1ccccc1F	0	0	-	-	52
COC(=O)Nc1ccc(SCC(=O)c2ccccc2)cc1	0	-	-25	0	0
CCOC(=O)C(NC(=O)c1cccc(Cl)c1)(Nc1sc2c(c1C(N)=O)CCC2)C(F)(F)F (configuration not stated)	0	-	0	0	0
O=C(NCCO)c1ccc2c3n(nc2c1)-c1ccc(Cl)cc1CO3	84	68	-	-	51
O=C(Nc1ccc(F)cc1)c1ccc2ncsc2c1	0	?	0	0	0
Cc1ccc2c(c1)COc1c3ccc(C(=O)NCCO)cc3nn1-2	102	62	0	0	52
C[C@@H]1CN([C@@H](C)CO)C(=O)c2cccc(NS(=O)(=O)c3ccc(Cl)cc3)c2O[C@H]1CN(C)Cc1ccc(-c2ccccc2)cc1	-	0	0	0	-
COCC(=O)N[C@@H]1C=C[C@H](CC(=O)NCc2ccccc2OC)O[C@H]1CO	-	0	0	0	-
COc1cccc(C(=O)OCn2nnc3ccccc3c2=O)c1	0	0	-22	0	0
Cn1c(N=Nc2ccc(N3CCOCC3)cc2)[n+](C)c2ccccc21	0	-	0	58.0	0
COc1ccccc1NC(=O)NCCc1c[nH]c2ccccc12	0	0	-22	0	0
C#CCn1cccc(C(=O)Nc2ccc(OC)cc2)c1=O	0	53	0	0	0
OC[C@H]1[C@@H](c2ccc(-c3cccc(F)c3)cc2)[C@H]2CN(CCC(F)(F)F)CCCCN21	-	0	0	0	-
N#Cc1nc(COc2ccccc2)oc1N1CCCCC1	0	60.0	0	0	0
Clc1ccc(-c2nc3ccc(Cl)cn3c2Cc2cccc(Cl)c2)cc1	-	0	0	0	0
C/C(=N\NC(=O)c1nn(C)c(C)c1Br)c1ccc(NC(=O)C2CCCC2)cc1	0	0	-	0	0
COc1cccc(C2Cc3ccccc3C(=O)O2)c1 (configuration not stated)	0	-	-	-	-
SMILES	MITF act	esBAF inh	rRNA inh HTS	MLL AF4-AF9 inh	Wnt bcat act
Cc1cc(F)ccc1NC(=O)Nc1ccc2c(c1)OCO2	0	0	0	0	0
Cc1cccc(C(=O)O/N=C(\N)c2ccc(Cl)cc2)c1	0	-	0	0	44
C/C(N)=C(/C#N)C(=O)CSc1nnc(Nc2cccc(C)c2)s1	0	60.0	0	0	0
O=C(c1cccs1)N1CCCc2ccccc21	0	0	-23.6	0	0
COc1ccc(C(=O)Nc2ccc(C)cn2)cc1S(=O)(=O)N1CCCc2ccccc21	0	0	0	0	0
Cc1c(C(=O)NCCC2=CCCCC2)oc2ccc(S(=O)(=O)N3CCC4(CC3)OCCO4)cc12	-	0	-	-	-
Cc1cc(NC(=O)c2ccccc2F)ncc1NC(=O)c1cccs1	0	50	0	0	0
COc1cc(CNc2ccc3[nH]c(=O)[nH]c3c2)ccc1OCc1ccc(F)cc1	-	0	0	0	0
CCCNC(=O)c1cc(C2CCCN(S(=O)(=O)c3cccc4cccnc34)C2)on1 (configuration not stated)	-	0	-15	0	0
COc1ccc2c3c([nH]c2c1)[C@H](CO)N(C)CC31CCN(C(=O)Nc2c(C)noc2C)CC1	-	-	0	0	-
Cc1ccc(CSc2nnc(-c3ccccn3)n2N)cc1	-	-	0	0	0
CCOC(=O)C1=C(COC(=O)CSc2ccc(C)cc2C)NC(=O)NC1C (configuration not stated)	0	0	0	0	0
CCNC(=S)NNC(=O)c1csc(C(C)C)c1	0	50	-	-	0
COc1ccc(C(=O)O/N=C(\N)c2ccccc2)cc1OC	0	?	0	0	56
CCc1nc2ccc(C(=O)NCc3ccccc3OC)cn2c1N(C)Cc1ccc(OC)cc1	-	0	0	0	0
O=C(C1CCCO1)N1CCN(C(=S)Nc2ccc(F)cc2)CC1 (configuration not stated)	0	-	0	0	0
O=[N+]([O-])c1ccc(S(=O)(=O)N2CCN(c3ccnc4cc(Cl)ccc34)CC2)cc1	0	-	0	0	0
CCOC(=O)C1CCN(C2=NC(=O)/C(=C/c3ccc(OC)c(OC)c3)S2)CC1	0	0	-30	0	0
COc1ccccc1NCCC(=O)O	0	-	0	0	0
COC(=O)Nc1nn(-c2ccc(C)cc2)c(=O)c(C#N)c1C	0	-	0	0	0
Cc1[nH]c2ccccc2c1CCNC(=O)c1c(N)no[n+]1[O-]	0	-	-21	0	0
Cc1ccc(/C=C/c2ccc3cccc(O)c3n2)s1	0	0	0	42	?
O=C(NCc1cccs1)Nc1cccc(Cl)c1	0	59	-	-	-
CNc1c([N+](=O)[O-])cnn1-c1ccc(Cl)cc1Cl	0	0	-	-	0
Cc1cc(NC(=O)NC(=O)c2cccc(OC(F)(F)C(F)F)c2)n[nH]1	0	0	-	-	0
SMILES	MITF act	esBAF inh	rRNA inh HTS	MLL AF4-AF9 inh	Wnt bcat act
Cc1cc(CN(C)C(=O)CC2C(=O)NCCN2Cc2c(F)cccc2Cl)on1 (configuration not stated)	0	-	0	0	0
COc1ccc(NC(=O)C/C(C)=N/NC(=O)C2CCCCC2)c([N+](=O)[O-])c1	0	0	0	0	0
COc1ccc(CNC(=O)NCCc2c[nH]c3ccccc23)cc1	0	0	0	0	0
CCCNC(=O)C[C@H]1C[C@@H]2c3cc(NC(=O)Nc4ccccc4F)ccc3O[C@@H]2[C@@H](CO)O1	-	0	0	0	-
Clc1ccc(/C=N\Nc2ccccc2)cc1	-	42	-	0	0
O=C(C1CCCO1)N1CCN(C(=S)Nc2ccc(F)c(Cl)c2)CC1 (configuration not stated)	0	0	-29.5	0	0
C[C@H](C(=O)O)c1cccc(C(=O)c2ccccc2)c1	0	0	-	0	0
CCc1nc(Sc2nnnn2-c2ccccc2)c2c3c(sc2n1)CCCC3	0	-	0	47	0
O=C(N/N=C/c1cccc([N+](=O)[O-])c1)c1cccc2cc[nH]c12	0	-	0	0	0
CCOc1ccc(Cc2nnc(SCC(=O)Nc3ccc(C(C)=O)cc3)[nH]c2=O)cc1	0	0	0	0	0
Cc1cccc(NS(=O)(=O)c2cccc(C(=O)N3CCN(C/C=C/c4ccccc4)CC3)c2)c1	0	0	-	0	0
O=C(NCCc1c[nH]c2ccccc12)/C(=C/c1cccnc1)NC(=O)c1cccs1	0	-	-28	0	0
Cc1ccc(C(=O)Cn2cnc3ccccc3c2=O)cc1C	0	56.8	-	-	0
COc1ccc(/C=C2\OC(=O)c3c(OC)cccc32)cc1OC	125.3	47.6	-	-	-
O=C(/C=C/c1cccs1)c1ccc(NC(=O)c2cccc(Br)c2)cc1	0	0	-	-	0
